Results on 18 compounds are retold here after PubChem BioAssay (NCATS).

Molecules are shown by their SMILES. A number with no mark means an inactive call. Results filed as inconclusive are left out. Calls of active or inactive are those of the source. The call rests on the fitted dose curve; in most records, active means well fitted curve in the direction sought with a large enough effect; inconclusive means small, poorly fitted or top-dose-only effect, or another doubt; inactive means no such curve, though single readings can be large; an effect the other way counts as inactive or inconclusive.

Test [1] is described as follows: qHTS to identify inhibitors of the type 1 interferon - major histocompatibility complex class I in skeletal muscle: primary screen against the NCATS Pharmaceutical Collection (AID 1347407).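 Further: luminescence of HiBiT knocked into endogenous HLA-B as interferon-induced MHC class I level; on the % scale 0 is the no-effect control and ±100 the full control effect.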 Put shortly:
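Immortalized human myoblasts (C25cl48) with HiBiT knocked into endogenous HLA-B*08:01 were stimulated with 4.0 ng/ml IFN-beta and treated with compounds ([…] top 46 uM) for 24 hrs at 37 C. HiBiT lytic luminescence read.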
(In qHTS, concentration-response curves come from the screen itself.)

The target in test [2] is Protein phosphatase 1D (Homo sapiens) (UniProt O15297). Kind of test: RapidFire Mass Spectrometry qHTS Assay for Modulators of WT P53-Induced Phosphatase 1 (WIP1) (AID 1347424).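 Further: amount of dephosphorylated VEPPL-S-QETFS peptide product formed by WIP1; series mostly up to about 63 µM; plate controls were DMSO wells for no effect and GSK830371 inhibitor control at 10 µM for full effect.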 Put shortly:
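WIP1 (10 nM final) was preincubated 1 h at room temperature with compounds in Tris-HCl pH 7.5, 30 mM MgCl2, TCEP, EGTA, BSA; 2 uM VEPPL-pS-QETFS phosphopeptide was added for 5 min, quenched with formic acid, and dephosphorylated product quantified by RapidFire MS.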

Test [3] has the same target. As to the kind of experiment: Rhodamine-PBP qHTS Assay for Modulators of WT P53-Induced Phosphatase 1 (WIP1) (AID 1347425). Further: % of control where 0% means no effect. The gist of the method: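 5 nM WIP1 + 10 uM Rh-PBP, 50 mM Tris pH 7.5, 30 mM MgCl2, 1 mM TCEP, 0.1 mM EGTA, BSA; cpds pinned, 1 hr RT; + 10 uM phosphopeptide; fluorescence 1-min reads x 11 min; delta = f1 - f0.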
The nature of test [4]: Primary qHTS for inhibitors of La Crosse Virus (LACV) - induced cell death in SH-SY5Y cells (AID 1508616).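 Further: top concentration of the series differs between compounds; 0% = infected DMSO wells and 100% = uninfected DMSO wells; higher means more rescue of cells from virus-induced death.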 Put shortly:
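Luminescent ATP readout (ATPLite 1step, 5 min room temperature) measured rescue from LACV-induced death after 6 days of infection at 0.01 MOI; normalized to infected DMSO wells and uninfected DMSO wells.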

Test [5] in a line: qHTS to identify inhibitors of the type 1 interferon - major histocompatibility complex class I in skeletal muscle: primary screen against the NCATS LOPAC collection (AID 1347405).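 Further: lytic HiBiT luminescence reporting HLA-B protein level; on the % scale 0 is the no-effect control and ±100 the full control effect.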 The gist of the method: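 Immortalized human C25cl48 myoblasts with HiBiT knocked into endogenous HLA-B*08:01 were stimulated with 4.0 ng/ml IFN-beta and given compounds in a 7-point, 1:4.3 titration from 46 uM final; after 24 hrs, lytic HiBiT luminescence was read.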

Test [6] is described as follows: qHTS for inhibitors of adenylyl cyclases using a fission yeast platform: a pilot screen against the NCATS LOPAC library (AID 1347410).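 Further: plate controls were DMSO vehicle for no effect and DPI positive control for full effect.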 The gist of the method:
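S. pombe CHP2027 (AC9-GNAS-PDE4D2) carrying PKA-repressed fbp1-GFP, incubated 18 h at 30C in EMM with LOPAC compounds at up to 57 uM. GFP gain-of-signal read by laser scanning cytometry; DMSO negative control.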

The nature of test [7]: qHTS to identify inhibitors of the type 1 interferon - major histocompatibility complex class I in skeletal muscle: primary screen against the NCATS Mechanism Interrogation Plate v5.0 (MIPE) Libary (AID 1347411).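 Further: plate controls were vehicle for no effect and reference inhibitor for full effect; nearly all actives have a fitted effect of over 65% in size.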 The gist of the method:
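Immortalized human C25cl48 myoblasts with HiBit knocked into endogenous HLA-B*08:01 were stimulated with 4.0 ng/ml IFN-beta and exposed to compounds (11-point 1:3 titration, top 46 uM final) for 24 hrs at 37 C; HiBiT lytic luminescence measured.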

A short description of test [8]: Validation qHTS assay for inhibitors of Activation Induced Cytidine Deaminase (AID): UDG Counterscreen signal (AID 1347427). Further: 0% is about no effect. The gist of the method: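 Counterscreen read of UDG activity (2 U/mL, 4/3x) in the FRET deamination format with AID (1 uM, 4/3x), DJC20/DJC23 substrates (250 nM, 4x), 4 h at room temperature. NaOH stop, fluorescence at 560 ex/665 em.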
The target in test [9] is Single-stranded DNA cytosine deaminase (Homo sapiens) (UniProt Q9GZX7). As to the kind of experiment: Validation qHTS assay for inhibitors of Activation Induced Cytidine Deaminase (AID): AID signal (AID 1347429). Further: on the % scale 0 is the no-effect control and ±100 the full control effect. Put shortly:
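AID and UDG were combined and compounds added at final up to 114 uM, then DJC20/DJC23 FRET substrate was added for 4 hr at room temperature. NaOH was then added for 30 min before fluorescence was read at 540/590 nm.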

Test [10] has as its target Calcium and integrin-binding protein 1 (Homo sapiens) (UniProt Q99828). As to the kind of experiment: Validation qHTS for Identification of Calcium Integrin Binding protein 1 (CIB1) Competitor (AID 1508618). Further: on the % scale 0 is the no-effect control and ±100 the full control effect. The gist of the method: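 Displacement of FITC-alphaIIb peptide (100 nM) from CIB1-GST (1 uM) is monitored by polarization in quantitative HTS format; buffer carries 5 mM CaCl2 and 125 mM NaCl at pH 7.4, incubations are at room temperature.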

Test [11] has the same target. Kind of test: Primary qHTS for Identification of Calcium Integrin Binding Protein 1 (CIB1) Competitor (AID 1508620). The gist of the method: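 Fluorescence polarization competition: CIB1-GST (1 uM final) preincubated with compound 15 min at room temperature, then FITC-labeled alphaIIb peptide (100 nM final) added for another 15 min. Polarization read at Ex 480/Em 540.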

The test system of test [12] is Zika virus NS2B-NS3 protease (linked). As to the kind of experiment: 384 well plate NINDS AMC confirmatory qHTS for Zika virus inhibitors (AID 1347163). Further: potency means the concentration at half of the fitted maximal effect; nearly all actives have a fitted effect of over 50% in size. The following applies: Recombinant NS2B-NS3 protease, Ac-VKTGKR-AMC fluorescence. The gist of the method: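 Linked protease 5/30/60 nM final; cpds up to 1 mM final, ~15 min preinc. Substrate Ac-VKTGKR-AMC 30 microM final. RT, dark, 25 min; FI ex 355/em 460; normalized to no-enzyme/no-inhibitor ctrls.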

Test [13] concerns Zika virus NS2B-NS3 protease (linked construct). As to the kind of experiment: 384 well plate NINDS Rhodamine confirmatory qHTS for Zika virus inhibitors (AID 1347164).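 Further: fluorescence from protease cleavage of Ac-LKRR-rhodamine 110 substrate; potency means the concentration at half of the fitted maximal effect; nearly all actives have a fitted effect of over 65% in size.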 The following applies: rhodamine-110 peptide substrate fluorescence. The gist of the method:
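Linked NS2B-NS3 protease (final 5, 30 or 60 nM) preincubated ~15 minutes with compounds, then 10 microM Ac-LKRR-Rhodamine 110 added. Fluorescence (485/538 nm) read after 25 minutes at room temperature, normalized to no-enzyme and no-inhibitor controls.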

A short description of test [14]: Vero cells viability qHTS for Zika virus inhibitors (AID 1347167). Further: on the % scale 0 is the no-effect control and ±100 the full control effect. The gist of the method:
(§1)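 Counter-screen for cytotoxicity of hits from NS2B-NS3 protease qHTS. Overnight-attached cells (2.5 x 10^5 cells/mL, DMEM/4% FBS) were dosed in titration, incubated 24 to 48 hours, then assayed by CellTiter Glo.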

Test [15] is described as follows: HepG2 cells viability qHTS for Zika virus inhibitors (AID 1347168). Further: on the % scale 0 is the no-effect control and ±100 the full control effect. Put shortly:
as §1

Test [16] in a line: Tertiary RLuc qRT-PCR qHTS assay for Zika virus inhibitors (AID 1347169). Further: top concentration of the series differs between compounds; on the % scale 0 is the no-effect control and ±100 the full control effect; nearly all actives have a fitted effect of over 55% in size. The gist of the method: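 Vero cells (1,000/well) infected with recombinant ZIKV-RLuc (Cambodian) at MOI 1-2 after compound addition, 48-72 hrs at 37 degrees C. Live-cell Renilla luciferase substrate added; luminescence read after 1-1.5 hrs.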
On the technique in general: In qPCR the cycle at which signal appears reflects the starting amount.

Test [17] can be described thus: Confirmatory qHTS for small molecule stabilizers of the endoplasmic reticulum resident proteome: Secreted ER Calcium Modulated Protein (SERCaMP) assay (AID 1508628). Further: potency means the concentration at half of the fitted maximal effect; nearly all actives have a fitted effect of over 40% in size. Put shortly:
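We seeded SH-SY5Y-GLuc-SERCaMP cells, added compounds (three concentrations in the primary run, eleven up to 76.6 uM in confirmation), incubated 16 h, depleted ER calcium with thapsigargin, and read luciferase 4 h later.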

Sequence of Calcium and integrin-binding protein 1 (Homo sapiens) (Q99828 whole entry, looked up): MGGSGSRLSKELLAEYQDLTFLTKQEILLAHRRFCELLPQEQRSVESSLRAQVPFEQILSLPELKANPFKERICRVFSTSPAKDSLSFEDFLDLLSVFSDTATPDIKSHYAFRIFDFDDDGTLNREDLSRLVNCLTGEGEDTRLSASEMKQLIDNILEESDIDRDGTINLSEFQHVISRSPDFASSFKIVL
Sequence of Protein phosphatase 1D (Homo sapiens) (O15297 whole entry, looked up): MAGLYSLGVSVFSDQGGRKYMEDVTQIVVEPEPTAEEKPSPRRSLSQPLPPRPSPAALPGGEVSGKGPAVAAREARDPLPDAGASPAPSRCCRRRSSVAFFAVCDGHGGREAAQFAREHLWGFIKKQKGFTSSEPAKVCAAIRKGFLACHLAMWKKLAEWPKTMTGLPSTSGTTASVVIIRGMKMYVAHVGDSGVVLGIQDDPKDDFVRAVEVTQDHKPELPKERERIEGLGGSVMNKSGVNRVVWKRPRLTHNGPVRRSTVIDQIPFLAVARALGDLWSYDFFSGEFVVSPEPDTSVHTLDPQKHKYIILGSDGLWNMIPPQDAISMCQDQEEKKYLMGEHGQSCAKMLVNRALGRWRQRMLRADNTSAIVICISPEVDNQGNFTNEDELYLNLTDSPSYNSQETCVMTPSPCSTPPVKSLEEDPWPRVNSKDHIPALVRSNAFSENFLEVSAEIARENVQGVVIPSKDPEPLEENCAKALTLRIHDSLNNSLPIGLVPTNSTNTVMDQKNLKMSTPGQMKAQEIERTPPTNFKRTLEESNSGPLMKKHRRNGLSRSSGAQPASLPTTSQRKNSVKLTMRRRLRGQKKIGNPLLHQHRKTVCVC
Sequence of Single-stranded DNA cytosine deaminase (Homo sapiens) (Q9GZX7 whole entry, looked up): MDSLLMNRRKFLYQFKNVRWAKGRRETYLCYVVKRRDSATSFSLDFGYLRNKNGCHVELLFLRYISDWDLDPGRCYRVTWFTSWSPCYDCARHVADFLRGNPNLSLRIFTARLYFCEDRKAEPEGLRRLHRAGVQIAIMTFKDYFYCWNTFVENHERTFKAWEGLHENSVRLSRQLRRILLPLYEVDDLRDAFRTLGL

Regarding `Nc1ccc(N=Nc2ccccc2)c(N)n1`, the result in [1], in test [2], in [3] and in test [4] was inactive.

Regarding `Oc1ccc(/C=C/c2cc(O)cc(O)c2)cc1`, the result in test [5], in test [1], in test [6], in test [2], in test [8] and in test [9] was inactive. The result in [4] and in [10] was inactive. Further, the Potency entry in test [7] and in test [11] was “inactive” throughout.

On to `O=C(O)CCC(=O)c1ccc(-c2ccccc2)cc1`, for which the compound was called inactive in [1], in test [2], in test [3] and in [4]. In [11], the Potency entry was “inactive”.

With `NC[C@H]1O[C@H](O[C@H]2[C@H](O)[C@@H](O[C@H]3O[C@H](CO)[C@@H](O)[C@H](N)[C@H]3O)[C@H](N)C[C@@H]2N)[C@H](N)C[C@@H]1O`, the Potency entry in test [7] is “inactive”.

On to `O=C(O)Cc1cc(I)c(Oc2ccc(O)c(I)c2)c(I)c1`, for which the Potency is 2.82 µM (active) in test [12] and 3.16 µM (active) in [13]. Further, the compound was classed as inactive in test [14] and in test [15]. The activity change, negative = inhibition in test [16] is 45.7% [at 0.566 µM]. Moreover, the Potency entry in test [11] is “inactive”.

In the case of `CC(C)(C)c1ccc(CN2CCN(C(c3ccccc3)c3ccc(Cl)cc3)CC2)cc1` (centres undefined), the Potency entry in test [11] was “inactive”.

For the compound `Cc1cc(-c2ccc(N=Nc3ccc4c(S(=O)(=O)O)cc(S(=O)(=O)O)c(N)c4c3O)c(C)c2)ccc1N=Nc1ccc2c(S(=O)(=O)O)cc(S(=O)(=O)O)c(N)c2c1O`, the Potency is 5.62 µM (active) in test [12], 8.91 µM (active) in test [13] and 31.6 µM (active) in test [17]. Further, the Potency entry in test [16] was “inactive”.

For `Cc1cc(-c2ccc(N=Nc3c(S(=O)(=O)O)cc4cc(S(=O)(=O)O)cc(N)c4c3O)c(C)c2)ccc1N=Nc1c(S(=O)(=O)O)cc2cc(S(=O)(=O)O)cc(N)c2c1O`, the Potency in test [12] is 20 µM (active); in test [13], 7.94 µM (active). For the same compound, the Potency entry in [16] is “inactive”.

With `CN[C@@H]1[C@@H](O)[C@@H](O[C@@H]2[C@@H](O)[C@H](O[C@H]3O[C@H](CN)[C@@H](O)[C@H](O)[C@H]3O)[C@@H](N)C[C@H]2NC(=O)C(O)CN)OC[C@]1(C)O` (some centres undefined), the Potency result in [7] was “inactive”.

As for `CC1(C)C(\C=C/C=C\C=C/C=C2/N(CCCCS(=O)(=O)O)c3ccc4ccccc4c3C2(C)C)=[N+](CCCCS(=O)(=O)[O-])c2ccc3ccccc3c21`, the Potency in test [12] was 39.8 µM (active); in test [13], 4.47 µM (active).

With `N[C@@H](Cc1cc(I)c(Oc2ccc(O)c(I)c2)c(I)c1)C(=O)O`, in test [16], the activity change, negative = inhibition is 35% [at 3.57 µM].

In the case of `C[C@]12CC[C@@H]3c4ccc(OC(=O)c5ccccc5)cc4CC[C@H]3[C@@H]1CC[C@@H]2O`, in test [11], the Potency entry is “inactive”.

On to `CC(C)(C)CC(C)(C)c1cc(Cc2cc(C(C)(C)CC(C)(C)C)cc(-n3nc4ccccc4n3)c2O)c(O)c(-n2nc3ccccc3n2)c1`, for which, in [16], the activity change, negative = inhibition was -2.91% [at 1.74 µM].

In the case of `COc1cc(C)c(/C=C/C(C)=C/C=C/C(C)=C/C(=O)O)c(C)c1C`, in test [7], the Potency result is “inactive”.

Consider `CO[C@H]1O[C@@H]2O[C@@]3(C)CC[C@H]4[C@H](C)CC[C@@H]([C@H]1C)[C@@]24OO3`, for which the Potency entry in test [7] is “inactive”.

Consider `CC(=O)NCCCS(=O)(=O)O`, for which the Potency result in test [7] is “inactive”.

`O=C(OCc1ccccc1)c1ccc(O)cc1`: the outcome in [1], in test [2], in test [3] and in test [4] was inactive. Besides, the Potency result in [11] was “inactive”.

`CC[C@H]1OC(=O)[C@H](C)[C@@H](O[C@H]2C[C@@](C)(OC)[C@@H](O)[C@H](C)O2)[C@H](C)[C@@H](O[C@@H]2O[C@H](C)C[C@H](N(C)C)[C@H]2O)[C@](C)(O)C[C@@H](C)CN(C)[C@H](C)[C@@H](O)[C@]1(C)O`: the Potency entry in test [7] was “inactive”.
